95 compounds from PubChem BioAssay AID372 (MTDP, 2006) can be followed below.

Hit rate of the full screen: of about 100,000 compounds, about 770 (0.77%) were called active. The list comes from a sample in which actives are over-represented; it also holds similar structures and randomly drawn compounds. Unmarked numbers belong to inactive results. Cut-off read from the data, not from the text of the source: active = inhibition above about 50%; inactive = the rest.

This assay addresses Gag-Pol polyprotein (Human immunodeficiency virus type 1 group M subtype B (isolate HXB2)) (UniProt P04585). Description: RNase H inhibition, HIV 1 Gag Pol polyprotein, FRET biochemical assay, screening (AID 372). The following applies: HIV-1 RT RNase H, FRET RNA/DNA substrate fluorescence; at 10 µM; stronger effect = higher value.
As for `COc1ccc(C(=O)Nc2ccc3nn(-c4ccc(F)cc4)nc3c2)cc1`, the inhibition is 0%. The value for `COc1cccc(N2C(=O)/C(=C/c3ccc([N+](=O)[O-])cc3)SC2=S)c1` was 7%. Take `CCC(CC)C(=O)Nc1ccc(Cl)cc1Cl`: the inhibition was 13%. The value for `Cc1ccc2oc(-c3ccc(NC(=O)c4ccc(Br)cc4)cc3)nc2c1` was 55% (active). The value for `CCOC(=O)C1=C(C)N=c2s/c(=C\c3ccc(OCc4cccc5ccccc45)c(OCC)c3)c(=O)n2C1c1ccc(OC)c(OC)c1` (stereo not given) was 0%; that for `O=C(Nc1cccc(Cl)c1)OCCOc1cccc(F)c1` was 58% (active); that for `CC1(C)NC(=O)N(CC(O)CN(c2cccc([N+](=O)[O-])c2)S(=O)(=O)c2ccccc2)C1=O` (stereo not given) was 0%. As for `O=C(/C(=C/c1ccccc1)c1nc2ccccc2[nH]1)c1ccccc1`, the inhibition is 6%. For `COc1cc(NC(=S)NC(=O)c2cccc(F)c2)ccc1NC(=O)c1cc2ccccc2o1`, the inhibition is 58% (active). Regarding `O=C(/C=C/c1ccccc1)Nc1ccc(-c2nc3cc(NC(=O)/C=C/c4ccccc4)ccc3[nH]2)cc1`, the inhibition was 72% (active). As for `Cc1cc([N+](=O)[O-])ccc1-c1ccc(C(=O)Nc2ccc(I)cc2Cl)o1`, the figure is 24%; as for `COc1cccc(N2C(=O)/C(=C/c3cccc(O)c3)SC2=S)c1`, 29%; as for `CCCC(C)C(=O)Nc1cccc(C)c1C` (stereo not given), 10%. Regarding `CCOc1ccc(C(=O)Nc2cccc(-c3nc4cc(C)c(C)cc4o3)c2)cc1[N+](=O)[O-]`, the inhibition is 11%.

For `CS(=O)(=O)N(CC(=O)N1CCCC1)c1cccc(Cl)c1`, the inhibition was 6%. As for `CCOC(=O)c1c(NC(=O)c2cc(OC)c(OC)c(OC)c2)sc(C(=O)Nc2ccc(OC)cc2OC)c1C`, the figure is 15%. The value for `C=CCN1C(=O)/C(=C\c2ccc(O)c(OCC)c2)C(=O)NC1=S` was 11%; that for `CCOc1cccc(C(=O)NC(=S)Nc2ccc(-c3nc4cc(CC)ccc4o3)cc2)c1` was 5%; that for `CCNC(=O)/C(C#N)=C/c1ccc(O)c(OCC)c1` was 6%. In the case of `O=C(c1cccc(Br)c1)N1N=C(c2ccccc2)CC1(O)C(F)(F)F` (stereo not given), the inhibition is 50% (active).

For `O=C1NC(=S)N(c2cccc(Cl)c2Cl)C(=O)/C1=C/c1ccc(Cl)cc1`, the inhibition is 10%. Consider `O=C(NCCOc1cccc2ccccc12)Nc1cccc2ccccc12`, for which the inhibition was 51% (active). As for `O=c1[nH]c(-c2ccncc2)nc2ccccc12`, the figure is 68% (active). In the case of `Cc1sc2nc(-c3ccccc3)[nH]c(=O)c2c1C`, the inhibition is 10%.

For the compound `COc1ccc(NC(=O)CN(c2c(C)n(C)n(-c3ccccc3)c2=O)S(=O)(=O)c2ccccc2)cc1`, the inhibition was 4%. Take `C=CCC(C(=O)c1ccccc1)C(=O)C(C)(C)OC` (stereo not given): the inhibition was 7%.

Regarding `C=CCc1ccccc1OCCOc1ccc(Br)cc1/C=C(\C#N)C(N)=O`, the inhibition is 60% (active). The value for `CCN(CC)S(=O)(=O)c1ccc(C(C)(C)C)cc1` was 15%; that for `COc1ccccc1/C=C1/C(=O)N(c2ccc(Cl)c(Cl)c2)N=C1C` was 3%; that for `O=C(N/N=C/c1ccc(O)c(O)c1)c1ccc(Br)cc1` was 41%. As for `Cc1ccccc1/C=C(/C#N)c1ccc([N+](=O)[O-])cc1`, the figure is 42%. The value for `CC1CC(N(c2ccccc2)S(=O)(=O)c2ccc(Cl)cc2)c2ccccc2N1` (stereo not given) was 60% (active); that for `COc1ccc(C(=O)NC(=S)Nc2ccc3oc(-c4ccccc4Cl)nc3c2)cc1Cl` was 53% (active).

Turning to `CC12C=CC(O1)C1C(=O)N(c3ccc([N+](=O)[O-])cc3)C(=O)C12` (stereo not given), the inhibition is 11%. Turning to `Cc1ccc(N2C(=O)C3C4C=CC(O4)C3C2=O)c(C)c1` (stereo not given), the inhibition is 5%.

With `Cc1ccc(C)c(OCCOc2ccc(/C=C3\SC(=S)NC3=O)cc2)c1`, the inhibition is 43%. The value for `O=C1CC(c2ccccc2)CC(O)=C1C=NCCN1CCNCC1` (stereo not given) was 0%; that for `COc1cc(/C=N/NC(=O)COc2ccc(C(C)(C)CC(C)(C)C)cc2[N+](=O)[O-])ccc1OC(=O)c1ccc([N+](=O)[O-])cc1` was 28%. The value for `Cc1cccc(C(=O)Nc2cccc(C(=O)Nc3ccccc3Cl)c2)c1` was 13%; that for `O=C1NC(=O)N(c2ccc3c(c2)OCO3)C(=O)/C1=C/c1ccc(Sc2ccccc2)o1` was 0%.

Regarding `O=C(N/N=C/c1ccccc1Cl)c1ccc(C(=O)N/N=C/c2ccccc2Cl)cc1`, the inhibition is 0%. As to `Cc1ccc(Nc2cc(N3CCN(c4ccccc4Cl)CC3)c([N+](=O)[O-])cc2[N+](=O)[O-])cc1`, the inhibition was 13%. As for `Cc1cc(/C=C2\C(=O)NC(=O)N(c3ccc(Br)cc3)C2=O)c(C)n1-c1cccnc1`, the figure is 2%.

Turning to `Cn1c(=O)c2[nH]c(N/N=C(/C#N)C(N)=O)nc2n(C)c1=O`, the inhibition was 8%. As to `O=C(Nc1ccccc1C#Cc1ccccc1)C(c1ccccc1)c1ccccc1`, the inhibition is 8%. As for `O=C(Cc1ccc(Cl)cc1)Nc1ccc2nn(-c3ccc(Cl)cc3)nc2c1`, the figure is 51% (active); as for `Cc1ccc2cccc(OS(=O)(=O)c3cc(Cl)ccc3C)c2n1`, 47%; as for `O=C(Nc1ccc2oc(-c3cccc(Cl)c3)nc2c1)c1cccc(F)c1`, 50% (active). Regarding `CCOc1ccc(C2=CC(=O)C(c3ccccc3)CC2)cc1` (stereo not given), the inhibition was 22%. As for `CS(=O)(=O)N(Cc1ccc(C(=O)Nc2cccc(C(F)(F)F)c2)cc1)c1ccccc1`, the figure is 58% (active). As for `Cc1sc2nc(-c3ccc(Br)cc3)[nH]c(=O)c2c1C`, the figure is 8%; as for `CCCC(=O)Nc1ccc(N2CCOCC2)c(Cl)c1`, 0%; as for `O=P(O)(OC(c1ccccc1)C(F)(F)F)c1ccccc1` (stereo not given), 2%.

As to `COc1cc(/C=N\Nc2nnc3c(n2)[nH]c2c(C)cccc23)ccc1O`, the inhibition is 11%.

Take `CCCOc1cc(C)cc2oc(=O)c(Cc3ccccc3)c(C)c12`: the inhibition was 56% (active).

Turning to `CCOc1ccc(NC(=S)NC(=O)/C=C/c2ccc(C)cc2)c([N+](=O)[O-])c1`, the inhibition is 21%. As for `CCc1ccc(-c2nc3cc(NC(=O)c4ccc(C)c([N+](=O)[O-])c4)ccc3o2)cc1`, the figure is 35%; as for `COC(=O)C(=C/C(C)=C/c1ccco1)C(=O)OC`, 1%; as for `CCN(CC)S(=O)(=O)c1ccc(-c2ccc(S(=O)(=O)N(CC)CC)cc2)cc1`, 11%. As for `C=CCn1c(CSc2nc3ccccc3s2)n[nH]c1=S`, the figure is 0%; as for `Cc1ccc(C(=O)Nc2cc(-c3nc4ccccc4s3)ccc2Cl)cc1[N+](=O)[O-]`, 39%; as for `COc1ccc(OC)c(N2C(=O)C(Cl)=C(N3CCCCC3)C2=O)c1`, 14%. As for `COc1cccc2cc(C(=O)O)c(=O)oc12`, the figure is 6%; as for `c1ccc(CN2CCN(Cc3ccncc3)CC2)nc1`, 3%.

For `CCN1C(=O)/C(=C/c2cc(Cl)cc(Cl)c2OCCOc2ccccc2OC)SC1=S`, the inhibition was 7%. With `COc1ccc(/C=C2\SC(=NCc3ccccc3)N(Cc3ccccc3)C2=O)cc1OC`, the inhibition is 54% (active).

Regarding `COc1ccc(Cl)cc1NC(=O)c1ccc(CN(c2ccccc2)S(C)(=O)=O)cc1`, the inhibition is 56% (active). `O=C(O)C1CCCCC1C(=O)NCc1ccccc1` (stereo not given): the inhibition was 0%. The value for `O=C(O)CCC(=O)NNC(=O)c1ccncc1` was 10%; that for `N#C/C(=C\Nc1ccc(S(=O)(=O)Nc2nccs2)cc1)c1nc(-c2ccc(-c3ccccc3)cc2)cs1` was 16%; that for `Cc1ccc(N=Cc2ccco2)c(C)c1` was 29%.

In the case of `C/C(=C\c1cccc2ccccc12)[N+](=O)[O-]`, the inhibition is 53% (active). As for `Cc1ccc2oc(-c3ccc(C)c(NC(=O)Cc4ccccc4)c3)nc2c1`, the figure is 18%; as for `COc1ccc(OC)c(/C=N/NC(=O)CSc2nc3ccccc3n2C)c1`, 20%. The value for `COc1ccc(-c2cc(-c3ccc(OC)cc3)c(C#N)c(SCC(=O)c3ccc(C)cc3)n2)cc1` was 17%. With `COc1cc(C(=O)O)c(-n2c(C)ccc2C)cc1OC`, the inhibition was 13%. The value for `COc1cccc(/C=C/c2nc3ccccc3c(=O)n2-c2cccc([N+](=O)[O-])c2)c1O` was 27%.

Consider `O=C(Nc1cccc(-c2nc3cc(Cl)ccc3o2)c1)c1cccc(F)c1`, for which the inhibition was 21%. As for `Cc1ccc(Oc2ccc3noc4c3c2C(=O)c2ccccc2-4)cc1`, the figure is 8%; as for `O=S(=O)(c1cc(Cl)ccc1Cl)n1ccnc1`, 0%; as for `Cc1nc(SCC(=O)c2ccc(O)c(O)c2)n[nH]1`, 42%. As for `O=C(NCc1cccnc1)c1cnn2c(C(F)(F)F)cc(-c3ccc4c(c3)OCO4)nc12`, the inhibition is 11%.

On to `COC(=O)c1cccc(-c2ccc(/C=C3\C(=O)N(c4ccc(S(N)(=O)=O)cc4)N=C3C)o2)c1`, for which the inhibition was 28%. As for `O=C1NC(=S)S/C1=C/c1ccc(Cl)cc1`, the figure is 10%; as for `COc1ccc(OCCOCCOc2c(OC)cccc2OC)cc1`, 11%; as for `O=C(/C=C/c1ccccc1)NC(=S)Nc1ccc(Br)cn1`, 21%.

In the case of `COc1ccc(OC)c(C2C(C(C)=O)=C(O)C(=O)N2CC2CCCO2)c1` (stereo not given), the inhibition is 0%. The value for `CCC(=O)Nc1sc(Cc2ccccc2)c(C)c1C(N)=O` was 1%; that for `COc1ccc(OC)c(NC(=O)c2ccc(N(C)S(=O)(=O)c3ccccc3)cc2)c1` was 13%; that for `O=C(N/N=C/c1ccc(/C=N/NC(=O)c2cccc(I)c2)cc1)c1cccc(I)c1` was 53% (active).

With `NC1=NC(=O)/C(=C/c2cc(Br)ccc2OCc2ccccc2)S1`, the inhibition was 9%.

Regarding `CCOC(=O)c1c(-c2ccc(C(C)C)cc2)csc1N`, the inhibition is 27%. As for `CCOC(=O)C1=C(C)N=c2s/c(=C\c3ccc(-c4ccc(Cl)cc4Cl)o3)c(=O)n2C1c1ccc(C)cc1` (stereo not given), the figure is 5%. `O=C(COc1ccccc1)Nc1ccccc1C(=O)Nc1ccc(C(=O)O)cc1`: the inhibition was 1%. As for `O=C(N/N=C/c1ccc(Cl)c([N+](=O)[O-])c1)c1cc(O)cc(O)c1`, the figure is 3%.
